According to PubChem BioAssay AID651956 (Broad Institute, 2012):
Entries with a potency or affinity are not part of this list. Inconclusive results are not listed. The source made the active and inactive calls.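 How the source made its calls: active means in every test run, a fitted half-maximal concentration for signal decrease at or below twice the highest tested concentration; inconclusive means runs disagree, flat 30 to 70% decrease, or poor fit; inactive means the rest.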

Experiment: miR-122 activators in hepatoma reporter cells, dose response, cell-based, Huh7 psiCHECK-miR122, Renilla luciferase, cherry-picked (AID 651956);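 further: Renilla luciferase from a miR-122 sensor reporter so lower signal means miR-122 activation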
Conditions: 48 h; series mostly up to 35 µM

outcome, inactive:
COCC(=O)NC[C@@H]1[C@H](c2ccc(C3=CCCC3)cc2)[C@@H](CO)N1C(=O)C1CC1
CCCNC(=O)C[C@@H]1CC[C@H]2[C@H](COc3ccc(NC(=O)c4ccc(C(F)(F)F)cc4)cc3C(=O)N2C)O1
CCS(=O)(=O)Nc1ccc2c(c1)C(=O)N(C)[C@H]1CC[C@H](CC(=O)NCCCN3CCOCC3)O[C@H]1CO2
CCCNC(=O)C[C@H]1CC[C@@H]2[C@H](COc3ccc(NS(=O)(=O)c4ccccc4C)cc3C(=O)N2C)O1
CCCNC(=O)N1[C@H](CNC(C)=O)[C@H](c2ccc(C3=CCCC3)cc2)[C@@H]1CO
CN1C(=O)c2cc(NC(=O)Nc3ccc(Cl)cc3)ccc2OC[C@H]2O[C@H](CC(=O)NCCN3CCCCC3)CC[C@H]21
COc1ccc(C(=O)N2C[C@H]3[C@@H](c4ccccc42)[C@@H](CO)N3C(=O)Cc2ccccn2)cc1
O=C(Nc1ccccc1)N1C[C@@H]2[C@H](c3ccccc31)[C@H](CO)N2Cc1cocn1
COc1cc2nc(C3CCC3)n(NC(=O)C3CCCC(OC)C3)c(=O)c2cc1OC (configuration not stated)
O=C(C1CC1)N1C[C@H]2[C@@H](c3ccccc31)[C@H](CO)N2C(=O)c1ccccc1F
COc1ccc(-c2c(C(C)=O)c(C)nc3sc4c(c23)NC(c2ccccc2)NC4=O)cc1 (configuration not stated)
CCCNC(=O)C[C@@H]1CC[C@H]2[C@@H](COc3ccc(NC(=O)c4ccc(C(F)(F)F)cc4)cc3C(=O)N2C)O1
